Screening data (PubChem)
HCV inhibitor: qHTS Assay for Inhibitors of Hepatitis C Virus (HCV). Huh7.5.1 HCVcc-Cre infection, luciferase reporter, 44 h. Potency, µM (doses to about 41.8 µM), actives largely listed as inhibitors. 3.4% of 340,000 active. AID 651820, 2012; active means well fitted inhibition curve with a large enough effect; inconclusive means small, poorly fitted or top-dose-only effect, or another doubt; inactive means no such curve, though single readings can be large or run the other way
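Antiviral activity was scored by luciferase reporter output from cells infected with HCVcc-Cre (~0.5 moi) in presence of compound, 44 h infection period, cells seeded 1,000/well 4 h prior.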
VACV mCherry inh: qHTS for Stage-Specific Inhibitors of Vaccinia Orthopoxvirus: mCherry Reporter Primary qHTS | Vaccinia virus mCherry reporter infection, fluorescence | Potency, µM (titrated, usually from 36.5 µM), most hits filed as inhibitors | 0.63% of 310,000 active; calls by dose curve; tested in A549 cells; further: nearly all actives have a fitted effect of over 35% in size
LASV entry inh: qHTS for Inhibitors of binding or entry into cells for Lassa Virus; 1.2% of 300,000 active; AID 540256, 2011; Potency, µM (series often up to 37.9 µM), usual class: inhibitors; Lassa virus pseudotype entry inhibition, cell reporter; calls by dose curve; tested in HEK293 cells; further: nearly all actives have a fitted effect of over 50% in size
MARV entry inh: qHTS for inhibitors of binding or entry into cells for Marburg Virus; 1.8% of 300,000 active; Potency, µM (doses to about 37.8 µM), actives largely listed as inhibitors; Marburg virus pseudotyped entry inhibition, cell reporter; calls by dose curve; tested in HEK293 cells
Vaccinia Venus: qHTS for Stage-Specific Inhibitors of Vaccinia Orthopoxvirus: Venus Reporter Primary qHTS; Vaccinia virus Venus reporter expression, fluorescence; Potency, µM (series often up to 36.5 µM), actives largely listed as inhibitors; 0.46% of 330,000 active; calls by dose curve; tested in A549 cells; further: nearly all actives have a fitted effect of over 30% in size
HCMV inh: qHTS Assay for inhibitors of the human cytomegalovirus (HCMV). activity change, negative = inhibition, % at 57.5 µM. AID 1259415, 2018. HFF cells, HCMV-luciferase reporter, 72 h; stronger effect = lower value. 4.5% of 410,000 active; in the data active means activity change below about -60%; inconclusive means no clear call, values can overlap the other calls; inactive means above about -39%
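Compounds were evaluated in HFFs infected with an HCMV luciferase reporter virus (MOI 1 PFU/cell). Luciferase in lysates collected 72 h post infection served as the replication measure.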
Large screens that a line does not name were inactive. Most compounds without a hit are left out; they make up all but 7.8% or so of the library.

CCNC(=S)NNC(=O)c1cc(-c2cccc(C)c2)nc2ccccc12	LASV entry inh inconclusive (no result: VACV mCherry inh, Vaccinia Venus)
CCOC(=O)[C@]12Cc3cc(Cl)ccc3[C@H]1N(C)C(=O)c1ccccc12	none (no result: HCV inhibitor, LASV entry inh, MARV entry inh)
Cc1cc(C)n(CC(=O)NC2CCCc3c2cnn3-c2ccccc2F)n1 (stereo unspecified)	none (no result: VACV mCherry inh, LASV entry inh, MARV entry inh, Vaccinia Venus)
CC(C)(C)OC(=O)N[C@@H](Cc1ccccc1)C(=O)N1CCC(C(=O)O)CC1	none (no result: VACV mCherry inh)
COc1ccccc1C1CN(Cc2ccc(Sc3nncn3C)o2)Cc2ccccc2O1 (stereo unspecified)	none (no result: HCV inhibitor, LASV entry inh, MARV entry inh, HCMV inh)
COC(=O)Cn1c(C2CC(=O)N(c3c(C)cccc3C)C2)nc2ccccc21 (stereo unspecified)	Vaccinia Venus inconclusive (no result: HCV inhibitor)
COc1ccccc1CN(Cc1cc2cc(C)ccc2[nH]c1=O)Cc1nnnn1CC1CCCO1 (stereo unspecified)	MARV entry inh inconclusive
NCCNC(=O)c1c(O)c2cccc3c2n(c1=O)CCC3	MARV entry inh 10µM
CC(=O)NC(c1ccc(C(C)C)cc1)c1ccc2cccnc2c1O (stereo unspecified)	HCV inhibitor 8.91µM, VACV mCherry inh inconclusive, LASV entry inh inconclusive, MARV entry inh inconclusive, Vaccinia Venus inconclusive, HCMV inh -98.8
CC/C(=N\N1CCCCCC1)c1c(O)n(-c2ccccc2C)c(=O)[nH]c1=O	HCV inhibitor inconclusive, VACV mCherry inh inconclusive, LASV entry inh 10µM, HCMV inh inconclusive
Cc1ccc(C)c(S(=O)(=O)N2CCCCC2CCNC(=O)C(=O)NCc2cccnc2)c1 (stereo unspecified)	MARV entry inh inconclusive, Vaccinia Venus inconclusive
CCN(C(=O)c1ccc(NC(=O)Cc2ccccc2)cc1)c1ccccc1	HCMV inh -67
Cc1ccc(OCC(=O)Nc2ccccc2C(=O)OCc2cc(=O)n3nc(C4CC4)sc3n2)cc1	none (no result: HCV inhibitor, MARV entry inh)
Oc1ccccc1CNc1ccc(Br)cn1	HCV inhibitor inconclusive, LASV entry inh inconclusive, MARV entry inh inconclusive, Vaccinia Venus 14.1µM, HCMV inh -105.3 (no result: VACV mCherry inh)
FC(F)(F)c1cccc(CN2CCC(c3cc(-c4cccs4)n[nH]3)CC2)c1	HCV inhibitor inconclusive, VACV mCherry inh inconclusive, LASV entry inh inconclusive, MARV entry inh inconclusive, Vaccinia Venus inconclusive, HCMV inh -78.7
COc1cc(/C=N/NC(=O)CCc2ccccc2)ccc1O	LASV entry inh 2.82µM, MARV entry inh inconclusive
O=c1ccc2cc3ccoc3c(O)c2o1	HCV inhibitor 1µM (no result: LASV entry inh, MARV entry inh)
c1ccc2oc(-c3csc(NCC4CCCO4)n3)cc2c1 (stereo unspecified)	HCV inhibitor 25µM, LASV entry inh inconclusive, MARV entry inh inconclusive
O=C(N/N=C/c1ccncc1)c1ccccn1	none (no result: VACV mCherry inh, LASV entry inh, MARV entry inh, Vaccinia Venus, HCMV inh)
CCOc1ccccc1N(CC(=O)NCC1CCCO1)C(=O)CNS(=O)(=O)c1ccccc1 (stereo unspecified)	HCMV inh -68.8
COc1ccc(NC(=S)NNc2ccc([N+](=O)[O-])cc2S(=O)(=O)Nc2ccc(C)cc2C)cc1	HCV inhibitor 14µM, LASV entry inh inconclusive, MARV entry inh inconclusive, HCMV inh -66
S=C(NCCCc1cnc[nH]1)NCCCN(Cc1ccc(Cl)cc1)c1ccc(-c2ccccc2)cn1	Vaccinia Venus inconclusive (no result: HCV inhibitor, LASV entry inh, MARV entry inh, HCMV inh)
CCOC(=O)c1c(NC(=O)C2C3C=CC(C3)C2C(=O)O)sc2c1CC(C)(C)OC2 (stereo unspecified)	none
CCOC(=O)C1CCN(C(=O)CSc2n[nH]c(-c3ccc(OC)cc3)n2)CC1	none (no result: HCV inhibitor, MARV entry inh)
COc1ccccc1NC(=O)N1CCc2[nH]c3ccc(F)cc3c2C1	HCV inhibitor 10µM, Vaccinia Venus inconclusive (no result: VACV mCherry inh)
CCN(CC)CCCNc1ccc(-c2nnc(-c3ccc(OCC(C)C)cc3)o2)cn1	HCV inhibitor 8.91µM
COc1cc(NC(=O)COc2cc(O)c3c(c2)OC(C)(C)CC3=O)cc(OC)c1OC	HCV inhibitor 0.32µM, VACV mCherry inh inconclusive, Vaccinia Venus inconclusive (no result: LASV entry inh, MARV entry inh)
C/C=C/c1ccc(OCC(=O)Nc2ccncc2)c(OC)c1	HCV inhibitor inconclusive, HCMV inh -82.6 (no result: VACV mCherry inh, LASV entry inh, MARV entry inh, Vaccinia Venus)
Cn1nc(CC(=O)Nc2ccc(N3CCN(C(=O)OC(C)(C)C)CC3)cc2)c2ccccc2c1=O	HCV inhibitor inconclusive, HCMV inh -79
COc1cc(OC)c(OC)cc1CNC(=O)c1cccc(S(=O)(=O)N2CCc3ccccc3C2)c1	HCV inhibitor 1.8µM, LASV entry inh inconclusive, MARV entry inh inconclusive, HCMV inh inconclusive
COc1ccc(OC)c2sc(N3CCN(C(=O)c4ccc([N+](=O)[O-])s4)CC3)nc12	HCV inhibitor inconclusive
O=C(Nc1cccc(Nc2ccccc2)c1)c1cnn2c1NC(=C1CC1)C=C2C(F)F	none (no result: HCV inhibitor, LASV entry inh, MARV entry inh, HCMV inh)
C[C@H](O)[C@@H]1C(=O)N2CCc3c([nH]c4ccccc34)[C@@H]2C[C@@H]1N(C)C(=O)Nc1ccc(Br)cc1	none (no result: HCV inhibitor, VACV mCherry inh, LASV entry inh, MARV entry inh, Vaccinia Venus)
O=C(C1CCCCC1)N1CCc2[nH]c3ccc(F)cc3c2C1	none (no result: VACV mCherry inh, LASV entry inh, MARV entry inh, Vaccinia Venus)
Cc1ccc(NCc2ccc(O)c3ncccc23)cc1	HCV inhibitor 5.6µM, LASV entry inh inconclusive, MARV entry inh inconclusive
Cc1ccc(NC(=O)CSc2nc3ccccc3c3nc4ccccc4n23)cc1	HCV inhibitor inconclusive, LASV entry inh inconclusive, MARV entry inh 6.5µM, HCMV inh -87 (no result: VACV mCherry inh, Vaccinia Venus)
CCC(=O)NC(c1ccc(OC)cc1)c1c(O)ccc2ccccc12 (stereo unspecified)	none (no result: LASV entry inh, MARV entry inh)
O=C(Nc1cccc(C(=O)O)c1)Nc1ccc2c(c1)OCO2	LASV entry inh 0.32µM, MARV entry inh inconclusive
COCCn1c(C)cc(O)c(C(c2ccccc2)N2CCN(CCO)CC2)c1=O (stereo unspecified)	none (no result: HCV inhibitor, MARV entry inh)
COc1ccc([C@H]2CC(=O)C=C(c3ccc(Oc4ccccc4)cc3)C2)cc1OC	HCV inhibitor 5.6µM, VACV mCherry inh inconclusive, Vaccinia Venus inconclusive, HCMV inh -64 (no result: LASV entry inh, MARV entry inh)
CC(C)Cn1c(=O)c2ccccc2n2c(CCC(=O)Nc3ccc(F)c(F)c3)nnc12	MARV entry inh inconclusive (no result: HCV inhibitor, LASV entry inh)
Cc1cc(=O)oc2cc(NC(=O)c3cc([N+](=O)[O-])ccc3N3CCOCC3)ccc12	HCV inhibitor 10µM, MARV entry inh inconclusive, HCMV inh inconclusive (no result: LASV entry inh)
O=C(CN1N=C(C(F)(F)F)CC1(O)c1ccc([N+](=O)[O-])cc1)c1ccccc1 (stereo unspecified)	none (no result: VACV mCherry inh, Vaccinia Venus)
CCOc1ccccc1N1CCN(CC(=O)Nc2ccnn2C2CCCC2)CC1	HCV inhibitor 13µM (no result: VACV mCherry inh, LASV entry inh, MARV entry inh, Vaccinia Venus)
